Measured values reported in the supplement of paper PMC5919970.
Structures can show the parent of a compound that is named as a salt. The full ranking holds about 2,000 compounds; the median of “fractional viability relative to vehicle” is about 0.91, and the lowest 2% start at about 0.045. This excerpt belongs to a sample that is enriched for the lowest values.

Test system: TYKNU
Test: fractional viability relative to vehicle; TYKNU is a high-grade serous ovarian cancer line; higher = less growth inhibition
Settings: 72 h
In short: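 TYKNU control cells or lentiCRISPRv2 knockout derivatives were seeded at 500 cells per well into drug-stamped 384-well plates holding a ~2100-compound library at 2 or 10 μM, in duplicate. Cells were grown at 37 °C in 5% CO2 in RPMI 1640 with 10% FBS, and drug treatment lasted 72 h. Viability was read by Cell Titer Glo luminescence. Duplicate treatment wells were averaged and normalised to duplicate control wells from the same plate position.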

[1] = 2uM, genotype: DNM1L knockout (sgDNM1L #1)
[2] = 2uM, genotype: sgCTRLA1 (non-targeting control)
[3] = 10uM, genotype: DNM1L knockout (sgDNM1L #1)
[4] = 10uM, genotype: sgCTRLA1 (non-targeting control)

| SMILES | fractional viability [1] | fractional viability [2] | fractional viability [3] | fractional viability [4] |
| --- | --- | --- | --- | --- |
| COc1cc2c(cc1OC)[C@@H]1Cc3ccc(OC)c(OC)c3CN1CC2 [Rotundine] | 1.17 | 1.06 | 1.18 | 1.01 |
| CC[C@]12C=CCN3CC[C@@]4(c5cc([C@@]6(C(=O)OC)C[C@@H]7C[C@@H](C(C)(F)F)CN(Cc8c6[nH]c6ccccc86)C7)c(OC)cc5N(C)[C@H]4[C@@](O)(C(=O)OC)[C@@H]1OC(C)=O)[C@@H]32 [Vinflunine Tartrate] | 0.191 | 0.144 | 0.142 | 0.114 |
| O=C(CCCCCN1C(=O)c2cccc3cccc(c23)C1=O)NO [Scriptaid] | 0.411 | 0.51 | 0.108 | 0.109 |
| O=C(O)C1=C[C@@H](O)[C@@H](O)[C@H](O)C1 [Shikimic Acid] | 0.996 | 1.17 | 0.84 | 1.06 |
| COCC[n+]1c2c(n(Cc3cnccn3)c1C)C(=O)c1ccccc1C2=O [YM155 (Sepantronium Bromide)] | 0.0411 | 0.0393 | 0.0214 | 0.0241 |
| COc1cc2ncnc(Sc3nnc(C)s3)c2cc1OC | 0.747 | 0.866 | 0.0591 | 0.0581 |
| O=C(C[S+]([O-])Cc1ccco1)NC/C=C\COc1cc(CN2CCCCC2)ccn1 (stereo not drawn) [Lafutidine] | 1 | 1.2 | 0.826 | 1.06 |
| O=C([O-])c1ccccc1O.[Na+] [Sodium salicylate] | 1.08 | 1.09 | 0.913 | 1.03 |
| CN1CCN(c2ccc3nc(-c4c(N)c5c(F)cccc5[nH]c4=O)[nH]c3c2)CC1 [Dovitinib (TKI258) Lactate] | 0.398 | 0.423 | 0.0366 | 0.0252 |
| CN1CCN(c2ccc3nc(-c4c(N)c5c(F)cccc5[nH]c4=O)[nH]c3c2)CC1 [Dovitinib (TKI-258, CHIR-258)] | 0.523 | 0.465 | 0.119 | 0.0963 |
| O=C(O)c1ccc(N2C(=O)/C(=C\c3ccc(-c4ccc([N+](=O)[O-])cc4)o3)C=C2c2ccccc2)cc1 | 0.851 | 0.873 | 0.899 | 0.776 |
| O=c1ncccn1[C@@H]1O[C@H](CO)[C@@H](O)[C@H]1O [Zebularine] | 0.97 | 1.06 | 0.676 | 0.938 |
| O=C(Nc1ccccc1)N1CCN(c2nc(-c3ccccc3)ns2)CC1 | 1.06 | 1.14 | 0.828 | 0.976 |
| COc1cc2c(Oc3ccc(NC(=O)C4(C(=O)Nc5ccc(F)cc5)CC4)cc3F)ccnc2cc1OCCCN1CCOCC1 | 0.628 | 0.631 | 0.0524 | 0.0418 |
| COc1cc2nccc(Oc3ccc(NC(=O)C4(C(=O)Nc5ccc(F)cc5)CC4)cc3)c2cc1OC | 1.15 | 1.17 | 0.615 | 0.64 |
| COc1cc2c(Nc3ccc(NC(=O)c4ccccc4)cc3)ncnc2cc1OCCCN1CCOCC1 | 0.862 | 0.959 | 0.266 | 0.22 |
| CCN(C(=O)c1c(O)c2c(Cl)cccc2n(C)c1=O)c1ccccc1 [Laquinimod] | 1.22 | 1.14 | 0.958 | 1.08 |
| CC[C@H](Nc1ncnc2[nH]cnc12)c1nc2cccc(F)c2c(=O)n1-c1ccccc1 [CAL-101 (Idelalisib, GS-1101)] | 0.947 | 1.11 | 0.863 | 0.971 |
| CN(C)CC(=O)Nc1ccc2[nH]c(=O)c3ccccc3c2c1 | 0.84 | 1.06 | 0.74 | 1.03 |

| SMILES | fractional viability [1] | fractional viability [2] | fractional viability [3] | fractional viability [4] |
| --- | --- | --- | --- | --- |
| Nc1nc(Nc2ccc3c(c2)CCC(N2CCCC2)CC3)nn1-c1cc2c(nn1)-c1ccccc1CCC2 (stereo not drawn) | 0.343 | 0.242 | 0.0232 | 0.0259 |
| CNC[C@@H](O)c1ccc(O)c(O)c1 [L-Adrenaline] | 0.842 | 1 | 0.784 | 0.91 |
| CC(C)Oc1ccc(C(=O)N[C@H](CNC(=O)CN(C)C)Cc2ccc(-c3cn4cccc([C@H](C)O)c4n3)cc2)cc1Cl | 0.413 | 0.508 | 0.29 | 0.438 |
| Clc1cccc(-c2nnnn2Cc2cccnc2)c1Cl | 0.755 | 0.927 | 0.755 | 0.73 |
| CS(=O)(=O)Nc1ccc([N+](=O)[O-])cc1Oc1ccccc1 [Nimesulide] | 0.973 | 1.1 | 0.922 | 1.01 |
| O=[N+]([O-])c1ccc2c(c1)S(=O)(=O)C=C2 [Stattic] | 0.0799 | 0.101 | 0.0327 | 0.0222 |
| O=C(O)c1cc(=O)[nH]c(=O)[nH]1 [Orotic acid (6-Carboxyuracil)] | 0.916 | 1.04 | 1.02 | 1.12 |
| COc1ccc([C@]2(C#N)CC[C@@H](C(=O)O)CC2)cc1OC1CCCC1 [Cilomilast] | 0.977 | 1.1 | 0.843 | 1.15 |
| CCc1c(Cl)c(O)c(Cl)c(O)c1C(=O)O[C@H]1[C@H](O)[C@H](OC)[C@H](OC/C2=C\C=C\C[C@H](O)/C(C)=C/[C@H](CC)[C@@H](O[C@@H]3OC(C)(C)[C@@H](OC(=O)C(C)C)[C@H](O)[C@@H]3O)/C(C)=C/C(C)=C/C[C@@H]([C@@H](C)O)OC2=O)O[C@@H]1C [Fidaxomicin] | 0.741 | 0.893 | 0.494 | 0.0966 |
| C[C@H]1O[C@@H](O[C@H]2[C@@H](O)C[C@H](O[C@H]3[C@@H](O)C[C@H](O[C@H]4CC[C@@]5(C)[C@H](CC[C@@H]6[C@@H]5C[C@@H](O)[C@]5(C)[C@@H](C7=CC(=O)OC7)CC[C@]65O)C4)O[C@@H]3C)O[C@@H]2C)C[C@H](O)[C@@H]1O [Digoxin] | 0.0546 | 0.0452 | 0.032 | 0.0309 |
| CCS(=O)(=O)N1CCC([C@@H](C)n2c(C)c(C(=O)NCc3c(OC)cc(C)[nH]c3=O)c3ccccc32)CC1 | 0.746 | 0.93 | 0.908 | 0.836 |
| NC(=O)NO [Hydroxyurea] | 0.92 | 1.14 | 0.948 | 1.16 |
| CC(C)c1cnn2c(NCc3ccccc3)cc(NCCCCCCN)nc12 | 1.09 | 1.13 | 0.83 | 0.972 |
| O=C(O)c1ccccc1 [Benzoic Acid] | 0.793 | 0.98 | 0.581 | 0.958 |
| CN(NC(=O)CC(=O)NN(C)C(=S)c1ccccc1)C(=S)c1ccccc1 [Elesclomol (STA-4783)] | 0.0609 | 0.0221 | 0.0751 | 0.0222 |
| O=C(O)CCNC(=O)c1ccccc1 [Betamipron] | 0.922 | 1.11 | 0.923 | 0.986 |
| O=CN1CC/C(=C/c2ccc3c(c2)OCO3)C1=O | 0.723 | 0.973 | 0.78 | 0.692 |
| OC[C@H]1O[C@@H](OCCc2ccc(O)cc2)[C@H](O)[C@@H](O)[C@@H]1O [Salidroside] | 0.968 | 1.14 | 0.842 | 1.07 |
| O=C(c1cc(Cc2n[nH]c(=O)c3ccccc23)ccc1F)N1CCN(C(=O)C2CC2)CC1 | 0.967 | 1.06 | 0.727 | 1.02 |

| SMILES | fractional viability [1] | fractional viability [2] | fractional viability [3] | fractional viability [4] |
| --- | --- | --- | --- | --- |
| CCN1CCN(Cc2ccc(Nc3ncc(F)c(-c4cc(F)c5nc(C)n(C(C)C)c5c4)n3)nc2)CC1 | 0.289 | 0.473 | 0.0303 | 0.0236 |
| C[N+](C)(C)C[C@H](O)CC(=O)[O-] [L-carnitine] | 1.12 | 1.14 | 0.8 | 1.07 |
| Cc1nnc(C(=O)NC(C)(C)c2nc(C(=O)NCc3ccc(F)cc3)c(O)c(=O)n2C)o1 [Raltegravir (MK-0518)] | 0.979 | 1.07 | 0.879 | 1.06 |
| O=C(Nc1cccc(Cl)c1)c1ccccn1 | 1.06 | 1.05 | 0.971 | 1.12 |
| CN(C)C(=S)NN=C(c1ccccn1)c1ccccn1 | 0.177 | 0.132 | 0.255 | 0.107 |
| Clc1ccc(NN=C(c2ccccc2)c2ccccn2)nc1 | 0.116 | 0.0468 | 0.0355 | 0.0108 |
| CCC[S+]([O-])c1ccc2[nH]c(NC(=O)OC)nc2c1 (stereo not drawn) [Albendazole Oxide] | 1.04 | 0.909 | 0.505 | 0.562 |
| CC1(C)CC(=O)c2c(C(F)(F)F)nn(-c3ccc(C(N)=O)c(N[C@H]4CC[C@H](OC(=O)CN)CC4)c3)c2C1 | 0.976 | 1.16 | 0.981 | 1.09 |
| CC[C@H](NC(=O)[C@H](C)NC)C(=O)N1C[C@@H](O)C[C@H]1Cc1c(-c2[nH]c3cc(F)ccc3c2C[C@@H]2C[C@H](O)CN2C(=O)[C@H](CC)NC(=O)[C@H](C)NC)[nH]c2cc(F)ccc12 [Birinapant] | 0.772 | 1.15 | 0.653 | 0.949 |
| CS(=O)(=O)N1CCN(Cc2cc3nc(-c4cccc5[nH]ncc45)nc(N4CCOCC4)c3s2)CC1 | 0.627 | 0.588 | 0.272 | 0.249 |
| Cc1c(CN2CCN(C(=O)[C@H](C)O)CC2)sc2c(N3CCOCC3)nc(-c3cnc(N)nc3)nc12 | 0.214 | 0.238 | 0.175 | 0.15 |
| COc1ccc(-c2nc(N3CCOCC3)c3sc(CN(C)c4ncc(C(=O)NO)cn4)cc3n2)cn1 | 0.0583 | 0.0505 | 0.0565 | 0.0395 |
| O=C(Nc1c(Cl)cncc1Cl)c1ccc(OC(F)F)c(OCC2CC2)c1 [Roflumilast] | 0.966 | 0.959 | 0.921 | 1 |
| Cc1cc(C)c(S(=O)(=O)n2cc(C)cc2C)c(C)c1 | 0.788 | 0.862 | 0.757 | 0.765 |
| CC(C)NC[C@H](O)COc1ccc(CCOCC2CC2)cc1 [Levobetaxolol HCl] | 1.13 | 1.21 | 0.846 | 1.27 |
| C=CC(=O)Nc1cc(Nc2nccc(-c3c[nH]c4ccccc34)n2)c(OC)cc1N(C)CCN(C)C | 0.324 | 0.409 | 0.0466 | 0.0525 |
| C=CC(=O)Nc1cccc(Nc2nc(Nc3ccc(NC4CN(CCF)C4)cc3OC)ncc2C(F)(F)F)c1 | 0.67 | 0.752 | 0.164 | 0.154 |
| C=CC(=O)Nc1cc(Nc2nccc(-c3cn(C)c4ccccc34)n2)c(OC)cc1N(C)CCN(C)C | 0.614 | 0.895 | 0.0431 | 0.0512 |
| COc1nc(OCc2cccc(-c3ccccc3)c2C)ccc1CNCCNC(C)=O [PD-1/PD-L1 inhibitor 2] | 0.852 | 0.872 | 0.501 | 0.0875 |
